Screens: PubChem, National Center for Advancing Translational Sciences (NCATS)
Shown are actives, neighbours in structure and some others; about 12% of the full set was active somewhere.
FMDV antiviral = High Throughput Screening for Foot and Mouth Disease Virus Antivirals; AID 1159524, 2015; 1.2% of 410,000 active; Potency, µM (highest dose often 57.9 µM), for the others: at the top dose activity change, negative = inhibition, actives largely listed as inhibitors; FMDV antiviral cell-based qHTS; calls by dose curve; tested in HEK293T cells; also: read-out not given here; potency is read from the fitted curve at half-maximal effect; % is scaled to controls: 0 for no effect and ±100 for the full control effect; nearly all actives have a fitted effect of over 45% in size
Sm TGR inh = qHTS Assay for the Inhibitors of Schistosoma Mansoni Peroxiredoxins; Schistosoma mansoni thioredoxin glutathione reductase (TGR), Q962Y6; purified TGR, DTNB reduction, TNB absorbance 405 nm; Potency, µM (titrated, usually from 114 µM), without a hit: at the top dose activity change, negative = inhibition, hits mostly inhibitors; 3% of 360,000 active; AID 485364, 2010; active = well fitted inhibition curve with a large enough effect; inconclusive = small, poorly fitted or top-dose-only effect; inactive = no such curve, though single readings can be large or run the other way; also: potency is read from the fitted curve at half-maximal effect; % is scaled to controls: 0 for no effect and ±100 for the full control effect; nearly all actives have a fitted effect of over 60% in size
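TGR 20 nM + NADPH 100 uM (dispensed conc.), cpd preinc 15 min RT; start with NADPH (500 uM addition) then DTNB (15 mM addition). Kinetic TNB absorbance, 405 nm filter. Four-parameter Hill fit across titration.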
Shiga toxin inh = A qHTS for Small Molecule Inhibitors of Shiga Toxin; Vero cells, Shiga toxin protein synthesis inhibition reporter; inhibition, % at 38.7 µM; 9.2% of 290,000 active; AID 2315, 2010; in the data active = inhibition mostly above about 28%, no sharp cut-off; inactive = mostly below about 43%; also: 0% is about no effect
CHX counter = Cycloheximide Counterscreen for Small Molecule Inhibitors of Shiga Toxin; cell reporter, cycloheximide protein synthesis inhibition counterscreen; max response, %; 12% of 300,000 active; AID 2314, 2010; in the data active = max response mostly above about 13%, no sharp cut-off; inactive = mostly below about 14%; also: read at 38.3 µM for the half of the compounds with a filed dose; 0% is about no effect
Numbers without * were called inactive.

For COc1ccc(-c2nc3ccccc3s2)cc1NC(=O)COc1ccc(C)cc1 the results were FMDV antiviral 8% and Sm TGR inh 2%.
`CC(C)CCN1C(=O)c2ccccc2CC1(C)C(=O)NC1CCCCC1` (configuration not stated) gave FMDV antiviral 12% and Sm TGR inh 4%.
For O=C(NC1CCCc2ccccc21)c1ccccc1Br (configuration not stated) the results were Sm TGR inh 1%, Shiga toxin inh -13 and CHX counter -3.
`CCN(CC)C(=O)CC(c1ccc(F)cc1)c1ccco1` (configuration not stated) gave FMDV antiviral -23%, Sm TGR inh 28µM*, Shiga toxin inh -10 and CHX counter -1.
Screening CCc1nnc(NS(=O)(=O)c2ccc(NC(=S)NC(=O)c3ccc(OC)cc3)cc2)s1 returned FMDV antiviral 9%, Sm TGR inh 40µM*, Shiga toxin inh -3 and CHX counter 1.
COC(=O)c1ccc2nc(C)c(C)nc2c1 was read as FMDV antiviral 21%, Sm TGR inh -21%, Shiga toxin inh 3 and CHX counter 9.
For Cc1cnc(C(=O)Nc2ccc(C(=O)N3CCCCC3)cc2)cn1 the results were FMDV antiviral 23%, Sm TGR inh 10%, Shiga toxin inh 12 and CHX counter 6.
`C/C(=N\NC(=O)c1ccc(C)cc1C)c1ccc2c(c1)Nc1ccccc1S2` gave FMDV antiviral inconclusive, Sm TGR inh 3%, Shiga toxin inh 40* and CHX counter 30*.
`C=CCNc1nnc(-c2ccncc2)s1` gave FMDV antiviral 20%, Sm TGR inh 0%, Shiga toxin inh 13 and CHX counter 1.
Screening CCN(CC(=O)NCc1ccc(F)cc1)C(=O)/C=C/c1cccs1 returned FMDV antiviral 0%, Sm TGR inh 4%, Shiga toxin inh -8 and CHX counter 6.
`Cc1ccc(SC[C@H](c2ccccc2)N2CCN(CC(C)C)CCC2=O)cc1` gave FMDV antiviral 6%, Sm TGR inh 32µM*, Shiga toxin inh 11 and CHX counter 19.
Screening CCN(c1ccccc1)S(=O)(=O)c1nnc(NC(=O)C(C)Oc2ccccc2)s1 (configuration not stated) returned FMDV antiviral -12% and Sm TGR inh 4%.
`CS(=O)(=O)Nc1ccc(C(=O)Nc2ccc3ccccc3c2)cc1` gave FMDV antiviral 66%, Sm TGR inh 5% and CHX counter 35*.
For CCC(CC)c1nnc(NC(=O)c2ccco2)s1 the results were FMDV antiviral 30%, Sm TGR inh 3%, Shiga toxin inh 32 and CHX counter 13.
For Cc1cccc(/C(N)=N/OC(=O)c2ccoc2C)c1 the results were FMDV antiviral 2%, Sm TGR inh -11%, Shiga toxin inh 68* and CHX counter 38*.
`FC(F)(F)c1cc(-c2ccco2)nc(NCc2cccnc2)n1` gave FMDV antiviral 0%, Sm TGR inh 45µM*, Shiga toxin inh -18 and CHX counter 1.
For COC1=C(c2ccccc2)C(=O)c2ccccc2C1=O the results were FMDV antiviral inconclusive, Sm TGR inh -32%, Shiga toxin inh 12 and CHX counter -2.
For COc1ccc(CNC(=O)CCc2c(C)nn(-c3ccc(N4CCCCC4)nn3)c2C)cc1 the results were FMDV antiviral 5% and Sm TGR inh 7%.
Screening CC(C)NC(=O)CCCOc1ccc(Cl)cc1Cl returned Sm TGR inh -3%, Shiga toxin inh 34 and CHX counter 34*.
Screening c1ccc2[nH]c(-c3ccc4c(c3)OCO4)nc2c1 returned FMDV antiviral -12%.
Screening Nc1nnc(/C=C/c2cccc([N+](=O)[O-])c2)s1 returned FMDV antiviral 21%, Sm TGR inh -2%, Shiga toxin inh 29 and CHX counter 42*.
Screening COc1ccc(-c2cc3c(=O)n(CC(=O)Nc4cc(F)ccc4F)ccn3n2)cc1OC returned FMDV antiviral 5% and Sm TGR inh -1%.
For Cc1ccc2c(c1)c(=O)c(C(=O)c1ccncc1)cn2CC(=O)Nc1c(C)cccc1C the results were FMDV antiviral inconclusive and Sm TGR inh -7%.
For Cn1c(SCc2cccc(Br)c2)nnc1-c1ccccn1 the results were FMDV antiviral 5%, Sm TGR inh 1%, Shiga toxin inh 50* and CHX counter 22*.
Screening CCOC(=O)c1ccc(NC(=S)N2CCC(O)CC2)cc1 returned FMDV antiviral 52%, Sm TGR inh -8%, Shiga toxin inh 66 and CHX counter 39*.
CN(C)S(=O)(=O)N1CCC(Oc2ccc(C(=O)NC3Cc4ccccc4C3)cc2)CC1 was read as FMDV antiviral inconclusive, Sm TGR inh 4%, Shiga toxin inh 106* and CHX counter 22*.
Screening CCCCNC(=O)O[C@H]1C[C@@H]2CCN3C(=O)CCC(C)(C)[C@H](C1)[C@H]23 returned FMDV antiviral 0%, Sm TGR inh 0%, Shiga toxin inh 13 and CHX counter -3.
COc1ccc(NC(=O)CSc2nc3c(c(=O)[nH]2)CN(Cc2ccccc2)CC3)cc1Cl was read as FMDV antiviral -7% and Sm TGR inh 1%.
Screening CCOC(=O)c1cc(S(=O)(=O)N2CCN(c3ccc(OC)cc3)CC2)[nH]n1 returned FMDV antiviral 32% and Sm TGR inh 3%.
Screening Cc1ccc(N2C(=O)C(CC(=O)Nc3ccccc3)N(CCC3=CCCCC3)C2=O)cc1 (configuration not stated) returned FMDV antiviral 55% and Sm TGR inh -13%.
Screening CCOc1ccc(NS(=O)(=O)c2ccc(NS(=O)(=O)c3cccs3)cc2)cc1 returned FMDV antiviral 21%, Sm TGR inh 2%, Shiga toxin inh -10 and CHX counter -3.
Screening COc1ccc(Cn2nnnc2C(c2cc3cc(C)ccc3[nH]c2=O)N2CCOCC2)cc1 (configuration not stated) returned FMDV antiviral -8%, Sm TGR inh -27%, Shiga toxin inh -3 and CHX counter -2.
For O=C(CN1C(=O)C2C3C=CC(C3)C2C1=O)NCCC1=CCCCC1 (configuration not stated) the results were FMDV antiviral 28%, Sm TGR inh 0%, Shiga toxin inh 32 and CHX counter 22*.
Cc1ccc(CCNC(=O)CN(c2ccc(C(C)C)cc2)S(=O)(=O)c2c(C)nn(C)c2C)cc1 was read as FMDV antiviral -21% and Sm TGR inh -9%.
Screening Cc1ccc(C)c(CN2C(=O)CSc3ccc(C(=O)NCc4ccc(F)cc4)cc32)c1 returned FMDV antiviral -19% and Sm TGR inh 2%.
For COc1cccc2c1CCCC2CCCN1CCN(C2CCCCC2)CC1 (configuration not stated) the results were FMDV antiviral inconclusive, Shiga toxin inh -4 and CHX counter 2.
`COc1ccc2c(COC(=O)CC3Sc4ccccc4NC3=O)cc(=O)oc2c1` (configuration not stated) gave FMDV antiviral 35%, Sm TGR inh 3%, Shiga toxin inh 56 and CHX counter 20*.
